Results taken from ChEMBL document CHEMBL3988442, “University of Dundee, Small-Polar-MMV Screening Library” (2021).

How the values were obtained:
[1] = target: T1, Aspartate--tRNA(Asp/Asn) ligase (Mycobacterium tuberculosis (strain ATCC 25618 / H37Rv)) (UniProt P9WFW3); assay: Assay for Asp RNA synthetase-1 from Mycobacterium tuberculosis; assay type: functional; design: scale not given: direction of the effect not stated beside the values; settings: 30 µM; note: in the data most compounds retested in dose-response had high values
T1 sequence (whole entry): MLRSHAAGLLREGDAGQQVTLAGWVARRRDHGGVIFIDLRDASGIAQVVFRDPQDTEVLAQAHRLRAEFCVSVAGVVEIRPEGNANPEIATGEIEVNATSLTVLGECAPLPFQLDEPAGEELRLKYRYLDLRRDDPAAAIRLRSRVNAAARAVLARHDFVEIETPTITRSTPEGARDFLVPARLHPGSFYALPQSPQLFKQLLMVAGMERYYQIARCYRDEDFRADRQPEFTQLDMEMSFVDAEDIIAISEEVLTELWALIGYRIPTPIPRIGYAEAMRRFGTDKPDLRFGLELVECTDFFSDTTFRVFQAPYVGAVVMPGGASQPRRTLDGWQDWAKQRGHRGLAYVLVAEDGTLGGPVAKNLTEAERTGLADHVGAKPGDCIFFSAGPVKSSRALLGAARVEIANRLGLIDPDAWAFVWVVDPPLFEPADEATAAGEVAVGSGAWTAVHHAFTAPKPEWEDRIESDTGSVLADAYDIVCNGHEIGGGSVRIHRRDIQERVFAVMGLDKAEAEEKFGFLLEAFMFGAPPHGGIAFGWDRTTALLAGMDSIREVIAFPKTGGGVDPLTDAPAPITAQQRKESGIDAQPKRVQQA

[2] = target: Shiga toxin 2 (Escherichia coli O157:H7) (UniProt P09385+P09386); assay: E. coli 0.157:H7 Shiga Toxin SOP - stx2 screening assay; assay type: functional; design: scale not given: direction of the effect not stated beside the values; settings: 30 µM

Row | SMILES | Percent Effect [1] | Percent Effect [2]
1 | Cc1nnc(CN2CCCC(c3cc(C(N)=O)[nH]n3)C2)o1 (configuration not stated) | -2.96% | 4.59%
2 | CN(Cc1cnn(C)c1)C(=O)NCc1nnc2n1CCC2 | -10.2% | 4.62%
3 | Cc1nn(C)c(N(C)C)c1CNCCCN(C)S(C)(=O)=O | -6.1% | -43.8%
4 | CC(=O)NC(C)(C)C(=O)Nc1ncc(Cc2ccc(C)c(F)c2)s1 | -1.27% | -15.4%
5 | O=c1oc(-c2ccc(F)cc2)nn1CN1CCN(C2CCCC2)CC1 | 0.546% | -2.79%
6 | COc1ccc(C(=O)NCCc2nnc3ccccn23)c(OC)c1 | 3.2% | -5.45%
7 | CS(=O)(=O)NC1CCCN(C(=O)NCc2cccnc2)C1 (configuration not stated) | -0.548% | 26.7%
8 | Cc1noc(C)c1C(=O)N1CC[C@H]2C[C@@H](c3ccncn3)O[C@@H]2C1 | 2.79% | 3.86%
9 | CC(C)c1nc(C(=O)NCCn2ccnc2)nn1-c1cccc(F)c1 | -3.06% | 32.1%
10 | COCc1nc(C(=O)NS(=O)(=O)c2cc(F)ccc2F)cs1 | -0.5% | -51.5%
11 | COc1ccc(CNC(=O)C2(C#N)CCCC2)cc1 | 2.12% | 8.48%
12 | CCCC(C)C(=O)N1CCC(n2cccc2C(=O)OC)CC1 (configuration not stated) | 0.787% | -16.1%
13 | COCCN1C(=O)[C@]2(CC[C@@H]3CN(C(=O)NCC(C)C)C[C@@H]32)N=C1C | -3.99% | -11.7%
14 | CC(C)N1Cc2c(C(=O)N3CCOCC3)nn(C)c2C1 | 0.382% | 5.36%
15 | O=C(NCC1CC1)C1CCC2(CCN(C(=O)c3ccccn3)CC2)O1 (configuration not stated) | -1.39% | 1.47%
16 | Cc1ccc(S(=O)(=O)N2CCOc3ccccc32)cc1C(N)=O | 0.611% | -48.3%
17 | Cc1ccc(CCNC(=O)N2CCCC(Cc3nccn3C)C2)cn1 (configuration not stated) | -1.82% | -13.3%
18 | COc1ccc(C(=O)N2CCCC2c2ccco2)cc1OC (configuration not stated) | -3.37% | -11.3%
19 | Cc1nc(CN2CCCC2c2nc(C(C)C)no2)cs1 (configuration not stated) | -4.9% | 12.9%
20 | CNC(=O)c1nc2c(s1)CCN(C(=O)c1cccnc1)CC2 | 2.01% | -18.2%
21 | CCOc1cc(C(=O)N2CCCC(n3cncn3)C2)ccc1C (configuration not stated) | 1.17% | 17.5%
22 | CCN(Cc1ccco1)C(=O)Nc1cc(C(F)(F)F)c[nH]c1=O | 3.71% | 34.2%
23 | Cc1nc(-c2ccccc2F)sc1C(=O)N1CCN(C)CC1 | 1.4% | -0.463%
24 | Cn1ncc2c(=O)[nH]c(CN3CCCC3CC3CCCCC3)nc21 (configuration not stated) | -3.06% | 22.5%
25 | Cn1nc(C(=O)NCc2ccccn2)c2c1CCS(=O)(=O)C2 | -0.726% | -22.4%
26 | CCn1nc2c(cc1=O)CN(CC(=O)Nc1nc(C)c(C)s1)CC2 | 3.7% | -30.8%

Row | SMILES | Percent Effect [1] | Percent Effect [2]
27 | COc1cccc(CN2CCC(c3cc(O)nc(C)n3)C2)c1 (configuration not stated) | -3.62% | -14.1%
28 | Cn1cnc2c1C(COCC1CC1)CN(Cc1ccc3c(c1)OCO3)C2 (configuration not stated) | 0.999% | -23.1%
29 | Cc1ncc2c(n1)CCN(Cc1nc3ccccc3o1)C2 | 6.98% | -21.4%
30 | CC(Cn1cccn1)NC(=O)CCc1ccc(S(N)(=O)=O)cc1 (configuration not stated) | -2.91% | 11.3%
31 | CC1CCCN(CCNC(=O)c2cncnc2C(C)C)C1 (configuration not stated) | 0.418% | -17.1%
32 | NC(=O)c1cnn2c1NCC(CNCCc1ccco1)C2 (configuration not stated) | 0.367% | 26.6%
33 | CC(C)COCc1cncc2c1CCN(Cc1cnn(C)c1)C2 | -0.981% | -36.8%
34 | Cc1cnn(CC2CCCN2C(=O)c2nccc3ccccc23)c1 (configuration not stated) | 3.06% | 28%
35 | NC(=O)C1CN(Cc2c[nH]cn2)CCN(C2CCOCC2)C1 (configuration not stated) | -0.938% | -0.548%
36 | Cn1cc(N2CC3(CCN(Cc4cccs4)CC3)OCC2=O)cn1 | -0.729% | -20.1%
37 | N#Cc1ccnc(N2CCN(C(=O)NC3CCS(=O)(=O)C3)CC2)c1 (configuration not stated) | -2.74% | 8.29%
38 | Cc1nc2cc(=O)[nH]n2c(C)c1CC(=O)Nc1ccc2ccccc2n1 | 1.28% | 36.5%
39 | Cc1ccc(CN2CCn3c(C(=O)N(C)C)cnc3C2)s1 | 5.69% | -13.3%
40 | Cc1c(C2CCCN(C(=O)C3CC3)C2)n2c(nc1=O)CCC2 (configuration not stated) | -0.253% | 10.2%
41 | CCOc1cccc(C(=O)N2CCN(c3nccc(OC)n3)CC2)c1 | 7.36% | 22.4%
42 | COc1ccc(CN2CCN(C(C)=O)CC3(CC(=O)N(C)C3)C2)cc1 (configuration not stated) | 1.68% | -5.8%
43 | CCCNC(=O)NC(=O)CN(CC(C)O)c1ccccc1 (configuration not stated) | 1.53% | 20.6%
44 | COc1cc(CNCc2ccc(NC(=O)NC(C)C)cc2)cc(OC)c1 | 1.67% | -65.1%
45 | CCOCCCNc1nc(O)cc(C2CC(=O)N(C)C2)n1 (configuration not stated) | -1.77% | -22.7%
46 | Fc1ccc2[nH]c(C3CCCN3CCc3ccccn3)nc2c1 (configuration not stated) | 7.64% | -16.2%
47 | Cc1nc(C)n(CC2CCCN2Cc2cc(C)on2)n1 (configuration not stated) | 8.96% | 8.12%
48 | CN(C(=O)C1CSCN1S(=O)(=O)c1ccc(F)cc1)C1CC1 (configuration not stated) | -0.268% | 7.34%
49 | Cn1cc(CN2CC3(CCN(C(=O)c4cscn4)C3)C2)cn1 | -5.56% | -18.3%
50 | CS(=O)(=O)N[C@@H]1CCO[C@]2(CCN(C(=O)c3cnccn3)C2)C1 | 4.35% | 3.82%
51 | CC(C)c1nc(CN2CCCCC2)cs1 | -3.66% | 7.17%
